Inconclusive results are not listed. A call without a number means that no potency is given here. Activity calls are given as the source filed them. Calls come from the whole dose curve; as a rule, active = well fitted inhibition curve with a large enough effect; inconclusive = small, poorly fitted or top-dose-only effect; inactive = flat fitted curve, though single readings scatter.
Assay: Primary qHTS for inhibitors of nuclear receptor binding SET domain protein 2 (NSD2) in an isogenic RCH-ACV NSD2 p.E1099K mutant (9B) (AID 1645876); note: nearly all actives have a fitted effect of over 70% in size

## Nc1ccn(CC(CO)OCP(=O)(O)O)c(=O)n1 (stereo unspecified)
  Potency: inactive

— PubChem BioAssay (NCATS)
